In the library only some 3.7% were active in any assay of this set; here they are far more common.
MITF TRPM1 HTS: activators of MITF-driven TRPM1 promoter activity in SK-MEL-5 cells; AID 588334; 300,000 tested, 0.75% active; activation, % at 12.5 µM; SK-MEL-5 TRPM1-promoter luciferase, 24 h; % of positive control, neutral wells = 0;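 active = mean activation of at least 80% with every replicate also reaching 80%; inconclusive = mean reaches 80% but some replicate falls short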
AF4-AF9 inh: inhibitors of human MLL-AF4/AF9 interaction. P42568. AlphaScreen, biotin-AF4 peptide binding to FLAG-AF9. inhibition, % at 10 µM. 350,000 tested, 0.47% active;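 active = every replicate reaching a set inhibition limit, whatever the replicate mean, cut at about 25% in these data; inconclusive = mean inhibition reaches that limit but some replicates miss it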
Target sequence (P42568 whole entry, looked up): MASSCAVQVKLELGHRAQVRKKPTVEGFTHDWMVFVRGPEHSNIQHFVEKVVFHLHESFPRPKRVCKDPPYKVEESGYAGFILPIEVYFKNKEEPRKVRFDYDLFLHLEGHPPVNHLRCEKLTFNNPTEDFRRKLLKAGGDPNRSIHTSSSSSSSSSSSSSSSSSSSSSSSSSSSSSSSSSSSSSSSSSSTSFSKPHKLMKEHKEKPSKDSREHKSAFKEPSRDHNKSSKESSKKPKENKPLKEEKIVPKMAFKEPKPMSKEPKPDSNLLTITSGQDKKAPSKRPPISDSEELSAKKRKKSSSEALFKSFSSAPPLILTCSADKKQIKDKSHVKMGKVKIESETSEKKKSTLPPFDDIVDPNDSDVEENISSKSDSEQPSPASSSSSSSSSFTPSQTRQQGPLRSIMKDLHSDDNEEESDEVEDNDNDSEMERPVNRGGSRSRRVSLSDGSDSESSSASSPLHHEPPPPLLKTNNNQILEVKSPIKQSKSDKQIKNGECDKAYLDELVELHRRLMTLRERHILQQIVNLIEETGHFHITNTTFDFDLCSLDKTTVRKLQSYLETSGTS
esBAF inh: blocks esBAF chromatin remodeling in mouse ES cells; 350,000 tested, 2% active; Bmi1-luciferase knock-in reporter, 24 h; 100% = twice the neutral-well signal; reporter increase, % at 12.5 µM; in the data active = activation above about 40%; inconclusive = no clear call, values can overlap the other calls;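 note: a rise in the Bmi1 reporter signal indicates esBAF inhibition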
Ecoli rRNA inh: inhibitors of bacterial rRNA selective over humanized ribosomes; E. coli WT GFP vs humanized-ribosome RFP mutants, fluorescence, 24 h; active compounds read low; DMSO median 0, no signal -100; 350,000 tested, 1.6% active; GFP signal change (wild-type ribosome), % (test concentration not listed); AID 720706;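 active = significant combined selectivity score with lowered wild-type GFP, culture density cut under 30%, mutant RFP and density less affected; inactive = any of these conditions unmet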
Wnt act: activates Wnt/beta-catenin signaling in a reporter cell assay; activator, plate reader; activation, % at 9.35 µM; 300,000 tested, 1.2% active; AID 743398; in the data active = activation above about 30%, passing the limit was not always enough; inconclusive = no clear call, values can overlap the other calls
Numbers stand for hits; i = inactive; ? = inconclusive; nt = not tested or not shown.

SMILES	MITF TRPM1 HTS	AF4-AF9 inh	esBAF inh	Ecoli rRNA inh	Wnt act
O=C(N/N=C/c1ccccc1OC(F)F)NC1CCCCC1	i	i	i	i	i
COc1ccc(CCNC(=O)c2cc(-c3ccco3)on2)cc1OC	i	i	nt	i	103
C[C@H]1CN([C@@H](C)CO)C(=O)c2cccc(NC(=O)C3CCCCC3)c2O[C@H]1CN(C)Cc1ccc(Oc2ccccc2)cc1	nt	i	i	i	nt
Nc1ccc(C(=O)C(=O)c2ccc(N)cc2)cc1	i	i	i	i	i
CCCCCc1cc(=O)oc2c(C(CCN3CCCCC3)c3ccc(OC)cc3)c(OC)cc(OC)c12 (configuration not stated)	i	i	i	i	i
O=C(COC(=O)CCC(=O)c1ccccc1)NCCc1ccccc1	i	i	nt	i	i
COc1ccc(C(=O)O/N=C(\N)c2cccc(C)c2)cc1OC	i	i	69	i	i
O=C(Nc1ccc2ccccc2n1)c1ccc(Cl)cc1	i	i	i	i	44
Cc1ccc2c(c1)c1c3n2CCN(CC#N)C3CCC1 (configuration not stated)	i	i	i	i	i
COc1ccc(NC(=O)CN(C)C(=O)C2CC(=O)N(Cc3ccc(C)cc3)C2)cc1 (configuration not stated)	i	i	nt	i	i
CCc1ccc(/C=C2\SC(=S)N(CCCC(=O)N3CCN(C)CC3)C2=O)cc1	nt	33.4	i	nt	i
Cc1cc(C)cc(CC(=O)N2CCC2(C)C(=O)NS(=O)(=O)c2ccccc2Cl)c1 (configuration not stated)	nt	i	i	i	i
Cc1ccc(C)c(NC(=O)C(=O)NCCc2c[nH]c3ccccc23)c1	i	i	i	-20.8	i
Cc1ccc2nc3c(c(C(=O)OCC(=O)N(C)C4CCS(=O)(=O)C4)c2c1)CCCC3 (configuration not stated)	i	i	nt	i	i
CCc1ccc2oc(C(=O)Nc3nonc3C)c(C)c2c1	i	i	78	i	44
COc1ccc2nc(NC(=O)c3ccc4ncsc4c3)sc2c1	?	nt	67.5	nt	nt
CC1=NN(C(N)=S)C(=O)C1N=Nc1ccc(S(N)(=O)=O)cc1 (configuration not stated)	i	i	i	i	i
Cc1cc(=O)[nH]c(SCc2nc3ccccc3n2Cc2ccccc2)n1	i	nt	i	nt	nt
Cc1cc(C=C(C#N)C#N)c(C)n1-c1ccccc1	i	nt	46	nt	nt
COc1ccc(CCNC(=O)COc2ccc(C)nc2[N+](=O)[O-])cc1	i	i	nt	i	i
C#CCNC(=O)C1=C[C@H](C2CC2)[C@@H](CCCO)[C@H](OCC)O1	nt	i	nt	nt	nt
Cc1nc2cc3c(cc2c(C)c1C(=O)OC(C)C)OCO3	i	nt	46.0	nt	i
COc1ccccc1Cn1c(/C=C/c2ccccc2)nc2ccccc21	i	nt	nt	nt	38
COc1cc(OC)cc(-c2nc3cc(C)ccc3o2)c1	i	nt	45	nt	57
COc1ccc(/C=N/NC(=O)c2cc(C(C)(C)C)[nH]n2)cc1COc1ccc(F)cc1F	i	i	i	-24	i
SMILES	MITF TRPM1 HTS	AF4-AF9 inh	esBAF inh	Ecoli rRNA inh	Wnt act
COC(=O)CN1C(=S)N(c2ccc(Cl)cc2)C(=O)C1CC(=O)Nc1ccc(Cl)cc1 (configuration not stated)	i	nt	nt	nt	nt
CCn1ccc(C(=O)Nc2ccccc2Cl)n1	85	i	nt	i	nt
COc1ccc(/C=C2\COc3ccccc3C2=O)cc1OC	i	nt	nt	nt	33.1
COC(=O)c1ccc(CSc2nnc(-c3c[nH]c4ccccc34)n2C)o1	i	i	i	i	i
Cc1ccc(NC(=O)C(=O)NCCc2c[nH]c3ccccc23)c(C)c1	i	i	i	i	i
COc1ccc2c(c1)Cc1sc(NC(=O)c3ccccc3)nc1-2	i	nt	nt	nt	51
CCCCC(CC)C(=O)Oc1ccc(O)c(C(C)(C)C)c1 (configuration not stated)	i	i	i	-21.7	i
CCc1cccc(NC(=O)NC2CCCCC2)c1	i	nt	i	nt	nt
COC(=O)c1c(Cc2ccccc2Cl)c[nH]c1C	i	i	i	i	i
CCOC(=O)c1sc(NC(=O)C2CCC2)cc1C	i	i	50	i	37
Cc1ccc(SC[C@H](CC(C)C)N2CCN(C)CCC2=O)cc1	i	i	58	i	i
COc1ccc(Cl)cc1Nc1nc(N)c2ccccc2n1	nt	i	i	i	i
CN(C)c1ccc(C(=O)N=c2sccn2C)cc1[N+](=O)[O-]	i	i	56	i	i
N#Cc1nc(COc2ccc(Cl)cc2)oc1N1CCCCCC1	i	nt	i	nt	i
O=C(COc1cccnc1[N+](=O)[O-])N1CCN(S(=O)(=O)c2ccccc2)CC1	i	nt	nt	nt	nt
CC(C)(C)C(=O)NC(=S)Nc1ccc(Cl)c(C(=O)O)c1	i	i	nt	i	i
C[C@@H]1CN([C@H](C)CO)C(=O)c2cc(NS(=O)(=O)c3ccccc3)ccc2O[C@H]1CN(C)Cc1ccc(C(F)(F)F)cc1	nt	i	i	i	nt
CSc1ccccc1NC(=O)CN1c2ccccc2CC1C (configuration not stated)	i	51	i	i	i
COc1ccccc1CNC(=O)Cn1cccc1C(=O)c1ccccc1	i	i	i	i	i
Cc1ccc(C2NC(=O)c3[nH]nc(-c4ccccc4)c32)cc1 (configuration not stated)	nt	nt	nt	-18.6	i
Cc1ccc(C(=O)Nc2ccc(N3CCN(S(C)(=O)=O)CC3)cc2)cc1	i	i	i	i	i
O=C1C=C(N2CCCCC2)c2ccccc2C1=O	nt	i	i	i	i
N#C/C(=C(/O)CCl)c1nc2ccccc2[nH]1	i	i	nt	-16	i
Nc1c(C(=O)Nc2ccccc2)sc2nc3c(c(-c4ccco4)c12)CCC3	i	nt	i	nt	nt
O=C(NC1CCCC1)N1CC(=O)N2[C@H](C1)[C@@H](c1ccc(-c3cccc(F)c3)cc1)[C@@H]2CO	nt	i	nt	i	nt
SMILES	MITF TRPM1 HTS	AF4-AF9 inh	esBAF inh	Ecoli rRNA inh	Wnt act
S=C(Nc1ccc2nsnc2c1)NC1CCCCC1	i	i	nt	-44	i
Cc1ccccc1Cn1ccc(NC(=O)c2cc3ncc(Br)cn3n2)n1	i	i	i	i	i
O=C(Nc1cccc(Cl)c1)Nc1ccc2c(c1)OCO2	i	nt	58	nt	32
Nc1cccc(C(=O)OCC(=O)c2ccccc2)c1	i	nt	nt	nt	39.6
O=C1c2ccccc2C(=O)N1Cc1cnc(N2CCN(c3ccccc3)CC2)s1	i	i	nt	-28	i
Oc1cccc(NC(=S)N=Nc2c(O)[nH]c3ccc(Br)cc23)c1	i	i	i	-37	i
CC(=O)c1cccc(Nc2ccc(-c3ccccc3F)nn2)c1	i	i	nt	i	i
Cc1ccc(C(=O)Nc2nnc(NC(=S)Nc3ccccc3)s2)cc1	i	i	56	i	i

Bioassay records from PubChem.
